Screening results from PubChem BioAssay.
CF NFkB inh – inhibitors of cystic fibrosis induced NF-kB; KKLEB NF-kB-GFP reporter, PAF-induced, GFP fluorescence overnight; inhibition, % at 5 µM; 360,000 tested, 0.86% active;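 active means at least 50% inhibition at 5 µM, scaled per plate between neutral and stimulator controls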;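 further: PAF is a Pseudomonas aeruginosa culture filtrate used as stimulus; plate controls were PAF-stimulated DMSO wells for no effect and unstimulated DMSO wells for full effect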
KKLEB cytotox – counter-screen for CF NF-kB inhibitors: cytotoxicity. 360,000 tested, 0.36% active. activity change (cytotoxicity), % at 5 µM. AID 602141. KKLEB CF airway cells viability, ATPlite luminescence, overnight; hits give low values; cells stimulated with P. aeruginosa culture filtrate;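 active means corrected activity change at or below -50% at 5 µM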
Peg3 prom inh – reduces Peg3 promoter-driven luciferase expression in HeLa; HeLa PEG-Prom luciferase reporter, luminescence, overnight; inhibition, % at 20 µM; 360,000 tested, 1.7% active; AID 588405;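 active means inhibition of at least 50% at 20 µM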
HIF-2a inh – HIF-2a inhibition; 786-0 RCC cells HIF-2a reporter, luciferase luminescence, overnight; inhibition, % at 18.8 µM; 360,000 tested, 0.72% active;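 active means inhibition of the luminescence signal of 40% or more relative to plate controls, in a single-dose primary screen at 18.75 µM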
Shn3 inh set2 – Schnurri-3 reporter inhibition in Clone20 osteoblasts; Clone20 osteoblast Shn3 3'UTR firefly luciferase, 24 h; inhibition, % at 12.5 µM; 360,000 tested, 0.52% active;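 active means mean inhibition of at least 75% with every replicate also reaching 75%; inconclusive means mean inhibition at least 75% but some replicate below; inactive means mean inhibition below 75%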;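 further: 0% = median of neutral control wells and 100% = pilot-screen positive control compound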
MITF TRPM1 inh – inhibitors of MITF-driven TRPM1 promoter in melanoma cells | 330,000 tested, 0.83% active | inhibition, % at 12.5 µM | SK-MEL-5 TRPM1 promoter luciferase, 24 h;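 active means mean inhibition across replicates of 60% or more, whatever share of single replicates reaches that level; inconclusive means some that reach 60%, reason not given; inactive means mean inhibition across replicates below 60%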
* hit, by the source's call; ? = inconclusive; · = no result given. Compounds with a hit are over-represented: about 2.8% of the library has one in this group of screens.

SMILES	CF NFkB inh	KKLEB cytotox	Peg3 prom inh	HIF-2a inh	Shn3 inh set2	MITF TRPM1 inh
Cc1onc(-c2ccccc2Cl)c1C(=O)Nc1ccccc1O	-1.9	8.3	2.2	6.1	16.9	7.7
CN(C)CCNC(=O)c1cccc(-c2cnc3c(NC=O)cc(/C=C/c4ccccc4)cn23)c1	-10.8	-1.2	97.5*	-43.9	3.2	·
COc1ccc(-c2n[nH]c(C)c2-c2ccc(Cl)cc2)c(O)c1OC	-7.9	-26.0	72.1*	14.7	38.9	12.2
CCCC(O)(c1ccc(Cl)cc1)C(CN1CCOCC1)c1ccccc1 (stereo not given)	-1.4	1.8	57.3*	2.4	-3.8	3.4
COc1ccc2ccccc2c1-c1sc(Nc2ccccc2)n[n+]1-c1ccc(F)cc1	17.4	-13.9	86.5*	-5.9	3.0	5.3
COc1cc2nc(N3CCN(C(=O)c4ccco4)CC3)nc(N)c2cc1OC	-21.2	1.9	56.2*	-2.5	10.1	53.0
CCN1/C(=C/C=C/c2oc3ccc(-c4ccccc4)cc3[n+]2CC)Oc2ccc(-c3ccccc3)cc21	-412.3	-20.0	83.8*	86.5*	96.0*	101.7*
CCCc1ccc(S(=O)(=O)NCc2nnc(SC)n2C)cc1	-9.4	1.7	1.2	4.3	-3.7	2.0
CCN(CC)CCNC1=NCCn2c1cc1cc(OC)ccc12	-0.8	-2.1	14.8	17.2	-20.6	-8.5
Cc1ccc(-c2nc(N/N=C/c3cccnc3)c3ccccc3n2)cc1	-28.3	-71.3*	-113.6	-221.0	-15.3	-30.4
COc1ccc(N2C3=C(CC4=C2CC(C)(C)CC4=O)C(=O)CC(C)(C)C3)cc1	-2.7	-0.5	-14.6	30.4	-20.5	86.9*
N#CCCN1CCCN(CCC#N)CCN(CCC#N)CCCN(CCC#N)CC1	-1.1	-0.4	-4.7	12.0	-6.2	-2.7
CC(C)(C)OC(=O)C[C@@H]1C/C=C\C[C@H](CC(=O)NCCO)C(=O)N[C@@H](Cc2ccccc2)COC1=O	-15.5	14.4	10.3	7.5	-17.6	8.0
CC(C)c1cc(Cn2c3ccccc3c(=O)n2C(C)Cn2cc(CCCC#N)nn2)on1 (stereo not given)	·	·	·	9.3	·	·
N#C/C(=N\Nc1ccc(Cl)cc1)C(N)=S	60.8*	-39.1	-30.7	-160.8	11.3	-6.7
COCC(C)n1c(C)cc(C(=O)COC(=O)c2n[nH]c3ccccc23)c1C (stereo not given)	10.0	-4.6	-48.8	-51.5	7.8	-7.9
C[C@H](O)[C@@H]1C(=O)N2CCc3c([nH]c4ccccc34)[C@@H]2C[C@@H]1N(C)S(=O)(=O)c1ccccc1	-5.1	-3.3	-17.4	-57.9	-2.9	·
Cc1nnc(NC(=O)C(C)Sc2nnc(CNC(=O)c3ccccc3F)n2C)s1 (stereo not given)	5.8	-20.4	1.1	0.9	1.3	13.3
O=C(N/N=C/c1ccc([N+](=O)[O-])s1)C(O)c1ccccc1 (stereo not given)	-16.5	0.9	11.1	-6.3	16.5	69.4*
Cc1ccc(S(=O)(=O)NCCC2=CCCCC2)cc1	8.2	8.3	-11.8	-6.1	6.2	-3.6
CCN1C(=O)[C@H]2[C@@H](c3ccc(-c4ccccc4)cc3)N3CCC[C@@]3(C(=O)OC)[C@H]2C1=O	-1.1	9.1	-31.3	-125.6	2.6	-18.5
CCc1cccc2c(C(=O)CN3C(=O)NC(C)(c4cccc5ccccc45)C3=O)c[nH]c12 (stereo not given)	-9.7	-7.5	59.6*	-3.1	2.9	1.0
O=C(Nc1nc2c(s1)COc1ccccc1-2)c1cccs1	8.1	13.1	-64.2	-168.7	-9.2	·
COC1=C(Nc2ccc(C)cc2)C(=O)c2ccccc2C1=O	47.4	-20.7	-168.7	-165.7	-30.5	25.4
CN(C)CCNC(=O)c1cccc(-c2cnc3c(NC=O)cc(-c4cccc(F)c4)cn23)c1	-39.5	1.8	-26.5	-10.3	2.8	·
SMILES	CF NFkB inh	KKLEB cytotox	Peg3 prom inh	HIF-2a inh	Shn3 inh set2	MITF TRPM1 inh
Cc1cc(C)c2c(N)c(C(=O)c3ccccc3)sc2n1	-41.2	5.6	-20.8	-60.6	1.9	·
COc1cc2c(c(OC)c1OC)-c1ccc(SC)c(=O)cc1C(NC=O)CC2 (stereo not given)	47.9	-31.8	-14.1	22.4	6.4	63.9*
Cc1cc(NC(=O)CSc2nnc(-c3ccncc3)n2N)ccc1Br	2.3	-13.8	5.4	7.2	-15.8	9.9
O=C(NC1CCCCCC1)c1cc(-c2ccccn2)nc2ccccc12	-13.0	-9.0	16.8	12.5	1.5	9.3
O=C(c1ccc(-c2ccccc2)cc1)c1ccccc1C(=O)N1CCOCC1	-14.0	-11.1	-23.1	-22.5	-13.5	-9.0
Cn1c(SCC(=O)NC2CCCC2)nnc1-c1ccccn1	2.8	-17.3	11.0	13.2	-35.1	2.0
C[C@H]1C[C@@H]2[C@H]([C@@H](O)C[C@@]3(C)[C@H]2CC[C@]3(O)C(=O)CO)[C@@]2(C)C=CC(=O)C=C12	74.0*	19.7	-8.6	16.9	-13.0	4.5
O=C1C=C(Nc2cccnc2)c2ccccc2C1=O	54.2*	10.2	24.7	17.3	10.7	100.6*
COc1ccc2cc3c(N)nn(C(=O)Cc4ccc(Cl)cc4)c3nc2c1	21.6	-6.2	15.4	8.4	12.1	0.5
Cn1c(-c2nonc2N)nc2ccccc21	-18.5	5.5	-23.3	-21.1	-10.0	-9.9
CC(C)(C)n1nc(Cc2cccc3ccccc23)c2c(N)ncnc21	50.4*	0.9	44.3	33.9	21.3	13.9
CCCSc1cc(NCCOC(=O)CCC)c([N+](=O)[O-])c2nonc12	-5.9	-1.9	56.1*	13.7	3.8	-6.0
CN(C)S(=O)(=O)n1cc(/C=C(\NC(=O)c2ccccc2Cl)C(=O)N2CCCC2)c2ccccc21	-10.9	-4.7	14.6	-4.1	-62.6	3.9
COc1ccccc1OC(=O)CCN1c2ccccc2Sc2ccccc21	-6.3	-3.5	-21.8	-6.8	-33.4	-7.9
CN(C)CCCN(C(=O)c1cc(-c2cccs2)nc2ccccc12)c1nc2ccc(F)cc2s1	43.2	-33.8	111.6*	-12.7	8.0	86.9*
CCN(CC)S(=O)(=O)c1ccc(N2CCOCC2)c(NC(=O)c2nn(C(C)C)c(=O)c3ccccc23)c1	18.3	-10.2	42.3	22.4	86.1*	·
Oc1c(C(Nc2nccs2)c2ccc(C(F)(F)F)cc2)ccc2cccnc12 (stereo not given)	15.7	1.7	68.2*	86.9*	77.7	79.9*
CC[n+]1c(C=C2C=C(C)OC(C)=C2)sc2ccccc21	-21.6	-5.3	28.4	2.0	77.4	73.9*
Cc1occc(=O)c1O	-16.9	-88.4*	-4.6	-1.4	-8.3	1.0
